Experimental data reported in article PMC12864922, “TDP-43 directly inhibits mRNA accumulation in neurites through modulation of mRNA stability”.
Over roughly 9,900 sequences, “r (bound/input frequency ratio)” has its median near 0.7; the highest 2% begin near 6.5. This is one part of a sample in which the highest values are shown more often than they occur.

B1: ENSMUSG00000031028.502|Tub|9:15;46:52 (ssRNA)
RNA: GGGAGUUCUACAGUCCGACGAUCGCUUCGAUAUCCGCAUGCUACAAGUAAGCACACACCCUCUGGGAAGACAGGAGUCGGAAGCCAAGCACACACGCAACAGUCUGGAAGAGAGCUUUUGGUAAUCAUACCGUCUUCAGUGACAAGGCAACAAUGCUGUAAAGUGGGUUUGUUUGGUUUUGUUUUUUCUUUCUCUUUUAUGGAAAUGGCAGGUCUAUUUGCCUCAAACGUUAUGUAGAAGUAGUUCUAAGUUUAACAAGCAAUAGAGAUGACUGCUUAGCUAGGAUCUGCAGGGAGCUCUGCUCUCUUGCGGUCGCACUAGUGUGGAAUUCUCGGGUGUCAAGG
B2: ENSMUSG00000031028.254|Tub|5:10 (ssRNA)
RNA: GGGAGUUCUACAGUCCGACGAUCGCUUCGAUAUCCGCAUGCUAUGCCACACACCCAUCUGUGAGAAGCUUCUUGGAGCUGAGACACCAGAGGGAAGCAAAGAGCAUUUAGACAUUGCUUUUUGCUUUGAAAUAGAUAUGUUUGGAAACGCUAAGUAGAAGUUUAAAAAGUAGAGUCAUGUAGAGUCAUGCUUUGAAUAUGUGGGUCAUGCUUUAGAUAUGAAGAGGCUAUGCAGGUAAGGAGGCUGGAUUGAUGUAAAUGGAAGUAGUACUUUAAGAAAGCUCUAGAUUUCCCAGGUUGGACACUCUUGCGGUCGCACUAGUGUGGAAUUCUCGGGUGUCAAGG
B3: ENSMUSG00000090935.680|Synj2bp|248:252 (ssRNA)
RNA: GGGAGUUCUACAGUCCGACGAUCGCUUCGAUAUCCGCAUGCUAUUGAGAUUCACCACUGUCAGGAGCUCUCUCUCUCUGCUUAGAAUCAUCCAGACAGCGGGCUGGUCAGCCCACAUUAAAUAAGAACAUGUGGGACUAGAAUUCAGUCAACAAUGACAUGUUUCAUCAGGUGGUUAAAAUGUACAGAUUCUGUUGGAAAUGUUCCAUGGUAUUUCAAUAGCCAGAAUGAAGAACUGGGCUAAGUCCAGAGCUCUGCUCUCUGAGCAUCUGCCCCAGAUACAGAGGCAGACAUACAAGUGGAACUCUUGCGGUCGCACUAGUGUGGAAUUCUCGGGUGUCAAGG
B4: ENSMUSG00000031028.419|Tub (ssRNA)
RNA: GGGAGUUCUACAGUCCGACGAUCGCUUCGAUAUCCGCAUGCUAUGGUGAGAAGAGCAGCCUAGUCUGUAAGAGUGCAGGGCAGCUGGAACCUUAGGCAGCUCCUCUGUAUGCUACCGGCUCCACACCCUAACACUCUCCACCCUCUGCUCCAAACCAGUUCUUCUGCAGAGUGGUGAUGUUAGCUUCCCCAGCUCCUCUCCAAGUCUAGCUUUUUCUGUCCUUCUGGCUCCAAGGUGCUCUGUGUCUGUGUGUGUGUGUCUGUCUGUGUGUGUGUGUGUCGAGGAAAGGGCAAUCUGCAAACACUCUUGCGGUCGCACUAGUGUGGAAUUCUCGGGUGUCAAGG
B5: ENSMUSG00000031028.416|Tub (ssRNA)
RNA: GGGAGUUCUACAGUCCGACGAUCGCUUCGAUAUCCGCAUGCUACUUGGCUGGGUAGCAAAUUGGUGAGAAGAGCAGCCUAGUCUGUAAGAGUGCAGGGCAGCUGGAACCUUAGGCAGCUCCUCUGUAUGCUACCGGCUCCACACCCUAACACUCUCCACCCUCUGCUCCAAACCAGUUCUUCUGCAGAGUGGUGAUGUUAGCUUCCCCAGCUCCUCUCCAAGUCUAGCUUUUUCUGUCCUUCUGGCUCCAAGGUGCUCUGUGUCUGUGUGUGUGUGUCUGUCUGUGUGUGUGUGUGUCGAGGACUCUUGCGGUCGCACUAGUGUGGAAUUCUCGGGUGUCAAGG
B6: ENSMUSG00000031028.409|Tub (ssRNA)
RNA: GGGAGUUCUACAGUCCGACGAUCGCUUCGAUAUCCGCAUGCUAACAGGAAGAUCCCUUACCCCUCAUCCCCUCUUCUUUUUGGUCCUUGGCUGGGUAGCAAAUUGGUGAGAAGAGCAGCCUAGUCUGUAAGAGUGCAGGGCAGCUGGAACCUUAGGCAGCUCCUCUGUAUGCUACCGGCUCCACACCCUAACACUCUCCACCCUCUGCUCCAAACCAGUUCUUCUGCAGAGUGGUGAUGUUAGCUUCCCCAGCUCCUCUCCAAGUCUAGCUUUUUCUGUCCUUCUGGCUCCAAGGUGCUCUGUCUCUUGCGGUCGCACUAGUGUGGAAUUCUCGGGUGUCAAGG
B7: ENSMUSG00000031028.417|Tub (ssRNA)
RNA: GGGAGUUCUACAGUCCGACGAUCGCUUCGAUAUCCGCAUGCUAUGGGUAGCAAAUUGGUGAGAAGAGCAGCCUAGUCUGUAAGAGUGCAGGGCAGCUGGAACCUUAGGCAGCUCCUCUGUAUGCUACCGGCUCCACACCCUAACACUCUCCACCCUCUGCUCCAAACCAGUUCUUCUGCAGAGUGGUGAUGUUAGCUUCCCCAGCUCCUCUCCAAGUCUAGCUUUUUCUGUCCUUCUGGCUCCAAGGUGCUCUGUGUCUGUGUGUGUGUGUCUGUCUGUGUGUGUGUGUGUCGAGGAAAGGGCCUCUUGCGGUCGCACUAGUGUGGAAUUCUCGGGUGUCAAGG
B8: ENSMUSG00000031028.419|Tub|64:68;198:202;204:216;222:236 (ssRNA)
RNA: GGGAGUUCUACAGUCCGACGAUCGCUUCGAUAUCCGCAUGCUAUGGUGAGAAGAGCAGCCUAGUCUGUAAGAGUGCAGGGCAGCUGGAACCUUAGGCAGCUCCUCUCAUACCUACCGGCUCCACACCCUAACACUCUCCACCCUCUGCUCCAAACCAGUUCUUCUGCAGAGUGGUGAUGUUAGCUUCCCCAGCUCCUCUCCAAGUCUAGCUUUUUCUGUCCUUCUGGCUCCAAGGUGCUCACACACACACACACACACACUGUCACACACACACACACACGAGGAAAGGGCAAUCUGCAAACACUCUUGCGGUCGCACUAGUGUGGAAUUCUCGGGUGUCAAGG
B9: ENSMUSG00000031028.418|Tub|70:74;204:208;210:222;228:242 (ssRNA)
RNA: GGGAGUUCUACAGUCCGACGAUCGCUUCGAUAUCCGCAUGCUAGCAAAUUGGUGAGAAGAGCAGCCUAGUCUGUAAGAGUGCAGGGCAGCUGGAACCUUAGGCAGCUCCUCUCAUACCUACCGGCUCCACACCCUAACACUCUCCACCCUCUGCUCCAAACCAGUUCUUCUGCAGAGUGGUGAUGUUAGCUUCCCCAGCUCCUCUCCAAGUCUAGCUUUUUCUGUCCUUCUGGCUCCAAGGUGCUCACACACACACACACACACACUGUCACACACACACACACACGAGGAAAGGGCAAUCUGCUCUUGCGGUCGCACUAGUGUGGAAUUCUCGGGUGUCAAGG
B10: ENSMUSG00000031028.420|Tub (ssRNA)
RNA: GGGAGUUCUACAGUCCGACGAUCGCUUCGAUAUCCGCAUGCUAGAAGAGCAGCCUAGUCUGUAAGAGUGCAGGGCAGCUGGAACCUUAGGCAGCUCCUCUGUAUGCUACCGGCUCCACACCCUAACACUCUCCACCCUCUGCUCCAAACCAGUUCUUCUGCAGAGUGGUGAUGUUAGCUUCCCCAGCUCCUCUCCAAGUCUAGCUUUUUCUGUCCUUCUGGCUCCAAGGUGCUCUGUGUCUGUGUGUGUGUGUCUGUCUGUGUGUGUGUGUGUCGAGGAAAGGGCAAUCUGCAAACAAUGAACCUCUUGCGGUCGCACUAGUGUGGAAUUCUCGGGUGUCAAGG
B11: ENSMUSG00000031028.418|Tub (ssRNA)
RNA: GGGAGUUCUACAGUCCGACGAUCGCUUCGAUAUCCGCAUGCUAGCAAAUUGGUGAGAAGAGCAGCCUAGUCUGUAAGAGUGCAGGGCAGCUGGAACCUUAGGCAGCUCCUCUGUAUGCUACCGGCUCCACACCCUAACACUCUCCACCCUCUGCUCCAAACCAGUUCUUCUGCAGAGUGGUGAUGUUAGCUUCCCCAGCUCCUCUCCAAGUCUAGCUUUUUCUGUCCUUCUGGCUCCAAGGUGCUCUGUGUCUGUGUGUGUGUGUCUGUCUGUGUGUGUGUGUGUCGAGGAAAGGGCAAUCUGCUCUUGCGGUCGCACUAGUGUGGAAUUCUCGGGUGUCAAGG
B12: ENSMUSG00000031028.421|Tub (ssRNA)
RNA: GGGAGUUCUACAGUCCGACGAUCGCUUCGAUAUCCGCAUGCUACAGCCUAGUCUGUAAGAGUGCAGGGCAGCUGGAACCUUAGGCAGCUCCUCUGUAUGCUACCGGCUCCACACCCUAACACUCUCCACCCUCUGCUCCAAACCAGUUCUUCUGCAGAGUGGUGAUGUUAGCUUCCCCAGCUCCUCUCCAAGUCUAGCUUUUUCUGUCCUUCUGGCUCCAAGGUGCUCUGUGUCUGUGUGUGUGUGUCUGUCUGUGUGUGUGUGUGUCGAGGAAAGGGCAAUCUGCAAACAAUGAACAGAAGUCUCUUGCGGUCGCACUAGUGUGGAAUUCUCGGGUGUCAAGG

These binders were tested against TDP-43 (Homo sapiens, UniProt Q13148 1-414) (assay: RNA Bind-n-Seq with designed 260-mer pool; 25 mM Tris-HCl, 150 mM KCl, 3 mM MgCl2, BSA (printed 500 mg/mL), 20 units/mL SUPERase IN; pH not stated; 500 nM RNA pool, 1 h, 4 C; TDP-43 5, 50, 500 nM; high values mean tight binding). Conditions: protein: recombinant; tags: SBP (GST cleaved off with PreScission; pGEX-GST-SBP).
Sequence of TDP-43 (Q13148 whole entry): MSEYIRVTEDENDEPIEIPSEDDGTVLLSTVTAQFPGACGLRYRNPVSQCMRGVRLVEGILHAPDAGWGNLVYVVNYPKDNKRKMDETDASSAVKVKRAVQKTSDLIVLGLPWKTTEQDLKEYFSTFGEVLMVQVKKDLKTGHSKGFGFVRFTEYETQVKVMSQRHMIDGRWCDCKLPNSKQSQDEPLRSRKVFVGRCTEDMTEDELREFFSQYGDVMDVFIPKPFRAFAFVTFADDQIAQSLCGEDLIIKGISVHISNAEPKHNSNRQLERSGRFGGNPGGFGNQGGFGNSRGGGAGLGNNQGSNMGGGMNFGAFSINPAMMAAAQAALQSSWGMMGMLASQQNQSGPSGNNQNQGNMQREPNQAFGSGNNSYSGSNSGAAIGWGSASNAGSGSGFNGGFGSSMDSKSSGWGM
How it was run: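 Streptavidin beads captured recombinant SBP-tagged TDP-43 at 5, 50 or 500 nM, and the beads were incubated for 1 h at 4 °C with 500 nM of an in vitro-transcribed pool of 260-nt 3′ UTR oligos in 25 mM Tris-HCl, 150 mM KCl, 3 mM MgCl2, BSA and SUPERase IN. After washing, bound RNA was eluted with biotin, reverse transcribed, PCR-amplified and sequenced. Binding is reported as R, the mapped-read-normalized abundance of each oligo in the bound sample divided by its abundance in the input. Two independent protein batches served as duplicates.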
B1 was tested, and the binding signal was 0.277 R (bound/input frequency ratio).
In the case of B2, the binding signal is reported as 1.12 R (bound/input frequency ratio).
In the case of B3, the binding signal is reported as 0.197 R (bound/input frequency ratio).
In the case of B4, the binding signal is reported as 5.95 R (bound/input frequency ratio).
In the case of B5, the binding signal is reported as 6.14 R (bound/input frequency ratio).
In the case of B6, the binding signal is reported as 0.927 R (bound/input frequency ratio).
B7 was tested, and the binding signal was 6.83 R (bound/input frequency ratio).
For B8, the binding signal was 3.42 R (bound/input frequency ratio).
B9 was tested, and the binding signal was 3.24 R (bound/input frequency ratio).
B10 was tested, and the binding signal was 7.33 R (bound/input frequency ratio).
For B11, the binding signal was 7.04 R (bound/input frequency ratio).
B12 was tested, and the binding signal was 5.82 R (bound/input frequency ratio).
